Screening results deposited in PubChem by National Center for Advancing Translational Sciences (NCATS).
aSyn tox rescue = rescues yeast growth from alpha-synuclein toxicity; S. cerevisiae alpha-synuclein toxicity rescue, BacTiter-Glo growth, 24 h; Potency, µM (doses to about 46.1 µM), most hits filed as activators; hit rate 0.02% among 94,000; active = well fitted activation curve with a large enough effect; note: 0% is about no effect
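Growth restoration measured by BacTiter-Glo luminescence after 24 hr at 30 deg C; alpha-synuclein yeast, raffinose-pregrown to mid-log, were added at OD600=0.02 in galactose medium onto pinned compounds.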
Active calls of the source: *; i = inactive. Only a selection was taken, and hits are over-represented in it overall. Potency is the fitted concentration of half-maximal effect.

SMILES	aSyn tox rescue
Cc1cc2nc(-c3cccc(NC(=O)CSc4ccc(Cl)cc4)c3)oc2cc1C	i
Cc1ccc(NC(=O)c2cc(S(=O)(=O)NC3CCCCCC3)ccc2F)cc1F	25.1µM*
COc1cc(NC(=O)CC2C(=O)N(c3cccc(C)c3)C(=O)N2Cc2ccco2)cc(OC)c1 (centres undefined)	i
Cc1ccc(C(=O)N2CCC(c3c[nH]c4ccccc34)(c3c[nH]c4ccccc34)CC2)cc1	i
NS(=O)(=O)c1ccc(CCNc2nc3c(-c4cccc(F)c4)nnn3c3ccc(Cl)cc23)cc1	i
Cc1ccc(CCNC(=O)CS(=O)Cc2nc(-c3ccccc3C)oc2C)cc1 (centres undefined)	i
CCCN(C(=O)c1cc2c(s1)-c1ccccc1SC2)c1ccccc1F	i
COc1ccccc1-c1cc(C(=O)Nc2c(C)nn(Cc3ccc(Cl)cc3)c2C)no1	i
Cc1ccc2nc(N(Cc3cccnc3)C(=O)Cc3ccccc3)sc2c1	i
Cc1ccc(C)c(N2CCN(C(=O)c3ccc(-c4nc(COc5ccccc5)c(C)o4)cc3)CC2)c1	i
O=S(=O)(Nc1ccc2nc(-c3ccc(F)cc3)oc2c1)c1ccccc1	20µM*
COc1ccc(-n2nc3c(N4CCCC(C(=O)NCCc5ccc(C)cc5)C4)nnc(C)c3c2C)cc1 (centres undefined)	i
COc1ccc(C(=O)N2CCN(c3nc4c(C)c(Cl)ccc4s3)CC2)c(OC)c1	15.8µM*
CCCCN(C)CCCNC(=O)Cn1ncc2c3ccccc3n(Cc3cc(C)ccc3C)c2c1=O	i
COc1ccc(S(=O)(=O)c2c(SC)nn(CC(=O)Nc3ccc(C)c(Cl)c3)c2N)cc1	i
CCCCn1c2ccccc2c2nnc(SCC(=O)Nc3ccc(NC(C)=O)cc3)nc21	i
COc1ccc(-c2nnn3c2nc(NCCc2ccc(OC)c(OC)c2)c2ccccc23)cc1	i
Cc1ccn2c(Nc3ccc(C(C)C)cc3)c(-c3cccnc3)nc2c1	i
CCc1ccc(-c2nc(CS(=O)CC(=O)NCCc3ccc(C)cc3)c(C)o2)cc1 (centres undefined)	20µM*
Cc1ccc(NC(=O)c2cc(S(=O)(=O)N3CCCCCC3)ccc2F)cc1F	i
Cc1ccc2oc3c(c(=O)c2c1)C(c1ccc(OCC(N)=O)cc1)N(Cc1ccc2c(c1)OCO2)C3=O (centres undefined)	i
Cc1c(Cl)cccc1NC(=O)C1CCCN(c2nnc(-n3c(C)ccc3C)s2)C1 (centres undefined)	i
Cc1c(Cl)ccc2sc(N3CCN(C(=O)C(C)C)CC3)nc12	i
O=C(CC1N=C2c3ccccc3N=C(SCc3cccc(F)c3)N2C1=O)NCc1ccc2c(c1)OCO2 (centres undefined)	i
CCOc1ccccc1Nc1nc(-c2cccc(Cl)c2)c2c(n1)-c1ccccc1OC2	i
SMILES	aSyn tox rescue
Cc1nn2c(=O)cc(COC(=O)c3ccc(NC(=O)CCc4ccccc4)cc3)nc2s1	i
Cc1ccc(CCNC(=O)CS(=O)Cc2nc(-c3cccs3)oc2C)cc1 (centres undefined)	i
Cc1ccc(C)c(NC(=O)c2nnn(Cc3ccc(F)cc3Cl)c2N)c1	i
CC(C)CNC(=O)N1[C@H](c2cccs2)[C@@H](C)C(=O)[C@@H](C)[C@@H]1c1cccs1	i
CC(C)c1ccc(-c2noc(SCC(=O)N3CCCCC3)n2)cc1	i
CCCCCOc1ccc(/C=C/C(=O)Nc2sc(C)c(C)c2C(=O)OCC)cc1OC	i
Cc1cccc2sc(N(Cc3cccnc3)C(=O)CCc3ccccc3)nc12	i
COc1ccc(-c2cn3nc(N4CCCC(C(=O)NCc5ccc(Cl)cc5)C4)sc3n2)cc1 (centres undefined)	i
CCc1nn2c(-c3ccccc3OC)ccnc2c1-c1ccccc1	i
COc1cccc2sc(N(Cc3cccnc3)C(=O)COc3ccccc3)nc12	i
COc1ccccc1N1CCN(C(=O)C(CCSC)NS(=O)(=O)c2ccc3c(c2)oc(=O)n3C)CC1 (centres undefined)	i
COc1cccc(N2CCN(C(=O)c3ccc(CS(=O)c4cccc(Cl)c4)o3)CC2)c1 (centres undefined)	i
COc1ccc(-c2nc3ccc(NS(=O)(=O)c4ccccc4)cc3o2)cc1	i
COc1cc(-c2nc3cnccn3c2Nc2ccc(C(C)C)cc2)ccc1O	i
CCc1ccc(NC(=O)c2cc(S(=O)(=O)NC3CCCC3)ccc2F)cc1	i
O=c1cc(-c2ccccc2)n2c(SCc3ccc(Br)cc3)nnc2[nH]1	i
CCCN1CCN(c2nnc(-n3cccc3C(=O)Nc3ccccc3C(F)(F)F)s2)CC1	i
CCOC(=O)NC1(C(F)(F)F)NC(=O)N(c2ccc(C)c(C)c2)C1=O (centres undefined)	i
Cc1ccc(NC(=O)c2ccc(CN3CC(=O)N4CCCCC4C3=O)cc2)cc1C (centres undefined)	i
O=C(Nc1ccc(F)cc1Cl)n1ncc2cc(Cl)ccc21	i
Cc1ccc(S(=O)(=O)Nc2ccc3nc(-c4ccc(F)cc4)oc3c2)cc1	i
Cc1ccc(CCNC(=O)c2cc(C)nc3c2c(C)nn3-c2ccc(C)cc2)cc1	i
CC(=O)c1cccc(NC(=O)c2nc(-c3ccccc3)n(-c3ccccc3C)n2)c1	i
CC(=O)Nc1ccc(Nc2nc3c(S(=O)(=O)c4cccc(Cl)c4)nnn3c3ccsc23)cc1	i
Cc1cccc(Nc2nnc(-c3ccc(C)c(S(=O)(=O)NCC4CCCO4)c3)c3ccccc23)c1 (centres undefined)	i
SMILES	aSyn tox rescue
Cc1cc(C)n(-c2nc3ccccc3nc2N2CCN(c3cccc(C(F)(F)F)c3)CC2)n1	i
COc1ccccc1N1CCN(C(CNC(=O)C(=O)NCc2ccc(F)cc2)c2cccnc2)CC1 (centres undefined)	i
Cc1cccc2sc(N(Cc3cccnc3)C(=O)c3ccco3)nc12	i
COc1ccc(/C=C/C(=O)Nc2ccc3nc4c(c(Nc5ccc(OC)c(OC)c5)c3c2)CCCC4)cc1	i
COc1ccccc1C(=O)Nc1ccc(-c2cc(C(F)(F)F)nn2-c2ccccc2)cc1	i
Cc1ccc(NC(=O)Cn2cc(S(=O)(=O)Cc3ccc(F)cc3)c3ccccc32)cc1Cl	i
CC(=O)C1=C(c2ccc(Cl)c(Cl)c2)N(C(C)=O)n2cnnc2S1	i
O=C(Cc1ccccc1)N(Cc1cccnc1)c1nc2c(Cl)cccc2s1	14.1µM*
COc1ccc(C(=O)NCC(c2cccnc2)N2CCc3ccccc3C2)cc1OC (centres undefined)	i
O=C(NCC(c1cccnc1)N1CCN(c2ccccc2F)CC1)c1ccc(F)cc1 (centres undefined)	i
CCOC(=O)N1CCC(NC(=O)c2cnn(-c3cccc(F)c3)c2-n2cccc2)CC1	i
Cc1nn2c(C)c(C(=O)NCc3cccc(Br)c3)cnc2c1-c1ccccc1	i
Cc1ccc(-c2cc(-c3ccc4c(c3)NC(=O)CO4)nc3c2COc2ccccc2-3)cc1	i
Cc1cc(C)cc(Nc2cc(C)nc3nc(-c4ccco4)nn23)c1	i
Cc1cc(C)cc(-n2c(SCC(=O)NC3CCCCC3)nc3c([nH]c4ccccc43)c2=O)c1	i
CCOC(=O)c1cccc(NS(=O)(=O)c2ccc3[nH]c4c(c3c2)CCCC4)c1	i
COc1cc2ccccc2cc1C(=O)N1CCN(c2nc3c(C)cc(C)cc3s2)CC1	i
Cc1ccc(OCCn2c(C3CC(=O)N(Cc4ccc(F)cc4)C3)nc3ccccc32)c(C)c1 (centres undefined)	i
COc1ccc(NC(=O)Cn2cnc3ccc(S(=O)(=O)N4CCC(C)CC4)cc3c2=O)cc1Cl	i
CCN1CCN(Cc2c(O)ccc3oc(C)c(C(=O)Nc4ccc(OC)cc4)c23)CC1	i
O=c1c2oc3ccccc3c2n(Cc2cccc(Cl)c2)c(=O)n1Cc1ccco1	i
